# Compound activity (PubChem)
# Shown are actives, neighbours in structure and some others; about 7.3% of the full set was active somewhere.
# Rab9 prom act – Rab9 promoter activation; AID 485297; hit rate 2.8% among 320,000; Huh7 Rab9 promoter-luciferase reporter, luminescence, 24 h; Potency, µM (titrated, usually from 9.22 µM), for inactives: at the top dose activation, negative = inhibition, hits mostly activators; also: % of control where 0% means no effect; nearly all actives have a fitted effect of over 60% in size
#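 Using Huh7 cells stably transfected with Rab9 promoter–luciferase, compounds were incubated 24 h at 37 °C, 5% CO2; luciferase luminescence was read 10 min after reagent addition.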
# ELG1 genotox – genotoxicity induction in ELG1-luciferase HEK293T cells; HEK293T ELG1-luciferase reporter, luminescence, 16 h; Potency, µM (doses to about 46 µM), inactives show at the highest dose activity change, positive = activation, most hits filed as activators; hit rate 1.3% among 330,000; AID 504466; also: % of control where 0% means no effect; nearly all actives have a fitted effect of over 60% in size
#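 Screening used a luciferase reporter fused to human ELG1 in HEK293T cells. Luminescence was read on a CCD plate imager after 16 hr exposure and 30 min ONE-Glo incubation.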
# NPC1 prom act – activates the NPC1 promoter; Huh7 NPC1 promoter luciferase reporter, 24 h; Potency, µM (series often up to 9.22 µM), without a hit: at the top dose activation, hits mostly activators; hit rate 2.4% among 320,000; AID 485313; also: % of control where 0% means no effect; nearly all actives have a fitted effect of over 60% in size
#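 Readout is luciferase luminescence, reflecting NPC1 promoter activation in stably transfected Huh7 cells after 24 h compound exposure at 37 °C in reduced-serum medium with 10% FBS.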
# SMN2 splice up – SMN2 splice variant enhancement | hit rate 2.8% among 210,000 | Potency, µM (highest dose often 46.1 µM), for inactives: top-dose activity change, positive = activation, hits mostly activators | HEK293 SMN2-luciferase splicing reporter, luminescence, 30-36 h; also: % of control where 0% means no effect; nearly all actives have a fitted effect of over 55% in size
#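 HEK293 cells carry an SMN2 minigene-luciferase reporter in which exon 7 inclusion puts luciferase in frame. Cells were seeded at 2000 cells/well, attached for 10-12 hours, then exposed to compounds for 30-36 hours at 37C before ONE-Glo luminescence.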
# FLuc counter – firefly luciferase modulation, counter-screen for miR-21 project | P08659 | Potency, µM (series often up to 57.5 µM), inactives show top-dose activity change, negative = inhibition, usual class: inhibitors | hit rate 6.9% among 360,000 | purified FLuc, Km substrates, luminescence inhibition;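 also: plate controls were vehicle for no effect and reference inhibitor for full effect; nearly all actives have a fitted effect of over 55% in size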
# Target sequence (P08659 whole entry, looked up): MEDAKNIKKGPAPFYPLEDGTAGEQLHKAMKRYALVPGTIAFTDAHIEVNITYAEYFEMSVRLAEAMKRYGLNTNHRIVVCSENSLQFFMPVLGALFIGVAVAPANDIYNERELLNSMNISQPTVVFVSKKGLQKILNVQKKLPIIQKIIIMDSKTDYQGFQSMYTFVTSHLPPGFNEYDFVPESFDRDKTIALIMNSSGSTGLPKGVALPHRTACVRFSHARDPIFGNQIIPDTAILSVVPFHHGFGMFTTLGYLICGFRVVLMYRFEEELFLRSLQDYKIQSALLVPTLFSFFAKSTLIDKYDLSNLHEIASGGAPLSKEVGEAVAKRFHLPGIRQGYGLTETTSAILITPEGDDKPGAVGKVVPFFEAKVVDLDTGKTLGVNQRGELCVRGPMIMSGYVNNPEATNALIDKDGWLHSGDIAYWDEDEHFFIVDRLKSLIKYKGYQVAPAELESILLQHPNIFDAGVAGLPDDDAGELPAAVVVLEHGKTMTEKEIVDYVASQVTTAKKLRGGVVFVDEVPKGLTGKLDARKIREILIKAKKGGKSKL
#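 Biochemical qHTS of compounds, final roughly 60 µM downward over six points, against 10 nM purified firefly luciferase using Km concentrations of substrates (10 uM D-luciferin, 10 uM ATP) in Tris acetate pH 7.5 buffer; luminescence output.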
# Luc counter – Kinase-Glo luciferase inhibition (counter-screen) | hit rate 0.28% among 200,000 | AID 1379 | Potency, µM (titrated, usually from 38.3 µM), for the others: at the top dose activity change, negative = inhibition, hits mostly inhibitors | Kinase-Glo luciferase, ATP luminescence, 8 min | Q27757; also: % is scaled to controls: 0 for no effect and ±100 for the full control effect; nearly all actives have a fitted effect of over 60% in size
#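 Luminescence was the read-out, taken after 8-minute incubation at ambient temperature. Luciferase turned over luciferin with 10 uM ATP in imidazole pH 7.2 buffer containing KCl, MgCl2, Tween 20 and BSA.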
# Active calls of the source: *; ? = inconclusive; nt = no result given; [ ] = remark or other dose. Calls follow the shape of the dose curve; as a rule, active = well fitted curve in the direction sought with a large enough effect; inconclusive = small, poorly fitted or top-dose-only effect, or another doubt; inactive = no such curve, though single readings can be large; an effect the other way counts as inactive or inconclusive. Potency is read from the fitted curve at half-maximal effect.
SMILES,Rab9 prom act,ELG1 genotox,NPC1 prom act,SMN2 splice up,FLuc counter,Luc counter
O=C(NCc1ccc2c(c1)OCO2)c1cc(-c2ccccc2)on1,0.8%,3.2%,0.6%,nt,-2.0%,0.7%
COc1ccc(/C=N/Nc2ncnc3sc(C)c(C)c23)cc1,-4.3%,4.8%,1.9%,5.6%,19µM*,-0.8%
Cc1cc(=O)oc2cc(NC(=O)c3ccnn3C)ccc12,3.98µM*,16.4µM*,2.82µM*,nt,?,nt
COc1ccc(-c2nc(CCl)cs2)cc1OC,11.6%,21.9%,-1.6%,-4.9%,?,-3.1%
COc1ccc(-c2nc(-c3ccc(O)cc3O)cs2)cc1OC,?,?,15.8%,?,10.7µM*,2.0%
CCOC(=O)c1sc(=NC(=O)c2cccc(Br)c2)n(C)c1C,4.47µM*,?,?,nt,-19.6%,nt
COc1ccccc1NC(=O)Nc1ccc(Cc2ccncc2)cc1,13.3%,6.2%,4.5%,-2.6%,16.9µM*,-1.9%
Cc1ccc2c(c1)N(C(=O)CCC(=O)NCc1cccc(F)c1)CC(C)O2 (stereo not drawn),nt,nt,nt,nt,-6.7%,nt
CCOc1ccc(OCc2ccc(C(=O)NC(C)C)o2)cc1,26.2%,3.7%,?,nt,-18.4%,nt
Cc1cc(NC(=O)c2cccs2)n(-c2ccccc2)n1,-6.9%,3.1%,2.2%,-8.8%,1.7%,1.3%
CCOC(=O)Nc1nnc(-c2ccc(OC)c(OC)c2)s1,5.9%,3.9%,-2.5%,5.62µM*,1.1%,-3.1%
O=C(NC1(C(F)(F)F)N=C(c2ccccc2)N(Cc2ccccc2)C1=O)c1ccc(F)cc1 (stereo not drawn),nt,nt,nt,-4.3%,-10.2%,nt
COc1cccc(Nc2nc(C)nc3c2oc2ccccc23)c1,-1.9%,-9.9%,-6.5%,nt,?,nt
COc1ccc(S(=O)(=O)c2c(Nc3ccc(C)cc3C)sc(C(=O)c3ccc(F)cc3)c2N)cc1,nt,nt,nt,nt,-0.1%,nt
CC1CCCCN1C(=O)CSc1nnc(-c2ccco2)o1 (stereo not drawn),2µM*,20.6µM*,1.78µM*,nt,15.1µM*,nt
c1cnc(SCCOc2cccc3ccccc23)nc1,2.24µM*,11.6µM*,?,22.1%,7.57µM*,-1.9%
CC(C)CSc1ncnc2c1oc1nc3c(cc12)COC(C)(C)C3,13.6%,13.3%,13.6%,?,?,-5.2%
O=C(O)C1CCCCN1C(=O)c1cc2c(s1)CCCCC2 (stereo not drawn),0.1%,2.0%,-8.2%,nt,nt,nt
Cc1cc(=O)n2c(C(=O)Nc3ccc(C)c(Cl)c3)c(C(=O)Nc3ccccc3)sc2n1,nt,nt,nt,2.9%,-5.1%,nt
CN1CCN(C(=S)Nc2ccc(Cl)cc2)CC1,0.5%,0.1%,-6.9%,9.0%,?,1.7%
O=S(=O)(Nc1cccc(-c2ccc(N3CCCCCC3)nn2)c1)c1ccc(C(F)(F)F)cc1,?,?,22.8%,nt,9.53µM*,nt
O=C(Nc1nccs1)c1ncc(Cl)c(Cl)c1Cl,5.4%,-14.1%,-0.3%,nt,13.5µM*,nt
COc1ccc2c(c1)c(=O)cc(-c1ccccc1)n2C,11.9%,?,21.8%,?,23.9µM*,-1.0%
CN(C)c1cccc(C(=O)Nc2ccc3nc4n(c(=O)c3c2)CCCCC4)c1,25.4%,9.8%,8.0%,-1.9%,13.5µM*,-7.8%
COC(=O)c1c(-c2ccccc2)c[nH]c1C,-0.6%,10.8%,3.4%,nt,26.9µM*,nt
SMILES,Rab9 prom act,ELG1 genotox,NPC1 prom act,SMN2 splice up,FLuc counter,Luc counter
Cn1c(O)c(C=Nc2ccc(Br)cc2)sc1=O,4.47µM*,?,?,2.82µM*,?,-8.2%
Cc1cc(O)c(/C=N/Nc2cccc(Cl)c2)c(=O)o1,1.3%,9.8%,18.5%,-24.0%,15.1µM*,-1.1%
O=C(c1cc(COc2ccc(F)c(F)c2)on1)N1CCSCC1,?,?,?,nt,16.9µM*,nt
O=C(NCCc1ccccc1)c1ccc2c(c1)OCCO2,0.0032µM*,?,0.0158µM*,nt,0.135µM*,nt
COc1ccc(N2CCN(C(=O)c3cccc(NC(=O)c4nsc5ccccc45)c3)CC2)cc1,nt,nt,nt,nt,9.53µM*,nt
Cc1nn(CC(C)C)c(=S)[nH]c1=O,-8.6%,-3.6%,-4.1%,5.62µM*,0.3%,-0.1%
COc1ccc(-c2nc3cc(C(C)C)ccc3o2)cc1NC(=O)c1ccccc1[N+](=O)[O-],nt,nt,nt,-1.1%,2.69µM*,nt
COC(=O)Cc1c(C)nc2nc(-c3ccc(OC)cc3)[nH]n2c1=O,1.5%,?,12.1%,-9.5%,15.1µM*,-26.0%
CCOc1cccc2cc(C(=O)NC(C)c3ccccc3)c(=N)oc12 (stereo not drawn),3.4%,-1.8%,-0.1%,nt,1.0%,nt
N/C(Cc1ccc(Cl)cc1Cl)=N\OC(=O)c1cccs1,11.8%,-0.1%,3.7%,-11.4%,-19.6%,5.1%
O=C(NNC(=S)Nc1cccc(Cl)c1)c1ccccc1,23.1%,6.5%,?,nt,?,nt
COc1cccc([C@@H]2Oc3ccc(OC)cc3C[C@H]2OC(=O)Nc2cc(OC)c(OC)c(OC)c2)c1,nt,nt,nt,3.8%,nt,3.0%
N#C/C(=C\c1ccc(-c2cc(Cl)ccc2Cl)o1)C(=O)Nc1cccc2ncccc12,-17.0%[46.1 µM],nt,-5.0%[46.1 µM],nt,nt,nt
CCCCCCCC1=Cc2ccccc2C(C(C(=O)OC)C(=O)OC)N1C(=O)OC (stereo not drawn),nt,nt,nt,-7.7%[9.22 µM],nt,-5.6%[7.66 µM]
COc1ccccc1Nc1nc2ccc(C)cc2cc1C#N,16.2%,1.3%,19.2%,0.9%,12µM*,0.2%
O=C(Nc1nccs1)Oc1ccccc1,-5.1%,0.1%,1.3%,-1.4%,-3.5%,-2.8%
CCN(CC)c1ccc2c(C)c(-c3ccc(N)cc3)c(=O)oc2c1,24.4%,5.9%,22.9%,?,23.9µM*,-3.2%
CCOc1ccc(OCC)c(NC(=O)c2ccc(CNc3c(N4CCCC4)c(=O)c3=O)cc2)c1,-12.3%,0.8%,-7.7%,nt,-1.7%,nt
Cc1cc(C(=O)Nc2sc(C)c(-c3ccc(F)cc3)c2C(N)=O)no1,3.16µM*,?,3.16µM*,12.8%,1.2µM*,-3.6%
COc1ccc(-c2noc(-c3ccoc3C)n2)cc1,1.58µM*,?,2.82µM*,nt,2.39µM*,-18.7%
COc1ccc(NC(=O)c2cc3cc(C)ccc3[nH]2)cc1,nt,nt,nt,nt,-0.7%,nt
Cc1cccc(C(=O)Nc2ccccc2OCc2cc(=O)n3ccccc3n2)c1,nt,nt,nt,nt,-0.2%,nt
